ELG1 genotoxic: induces genotoxicity in HEK293T cells with luciferase-tagged ELG1; HEK293T ELG1-luciferase reporter, luminescence, 16 h; Potency, µM (top dose mostly 46 µM), for the others: at the highest dose activity change, positive = activation, hits mostly activators; 330,000 compounds, 1.3% hits; also: % of control where 0% means no effect; nearly all actives have a fitted effect of over 60% in size
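Genotoxic stress is detected as increased luminescence from luciferase-tagged ELG1 in HEK293T cells, measured with ONE-Glo after a 16 hr treatment at 37 °C.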
NPC1 prom act: activates the NPC1 promoter. Huh7 NPC1 promoter luciferase reporter, 24 h. Potency, µM (titrated, usually from 9.22 µM), without a hit: at the top dose activation, hits mostly activators. AID 485313. 320,000 compounds, 2.4% hits; also: % of control where 0% means no effect; nearly all actives have a fitted effect of over 60% in size
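Luminescence from an NPC1 promoter-driven luciferase reporter in stably transfected Huh7 cells was measured after 24 h compound treatment at 37 °C, followed by 10 min ambient incubation with luciferase detection reagent.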
Rab9 promoter act: activators of Rab9 promoter. Potency, µM (doses to about 9.22 µM), for the others: at the top dose activation, negative = inhibition, most hits filed as activators. Huh7 Rab9 promoter-luciferase reporter, luminescence, 24 h. 320,000 compounds, 2.8% hits; also: % of control where 0% means no effect; nearly all actives have a fitted effect of over 60% in size
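Huh7 cells stably carrying a Rab9 promoter-luciferase reporter, 1500 cells per well in OP-MEM I with 10% FBS, treated with compound 24 hours at 37C. Luciferase activity read by luminescence after 10 minutes with Amplite reagent.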
SMN2 splice up: increases expression of the SMN2 splice variant; Potency, µM (top dose mostly 46.1 µM), for the others: top-dose activity change, positive = activation, most hits filed as activators; HEK293 SMN2-luciferase splicing reporter, luminescence, 30-36 h; 210,000 compounds, 2.8% hits; also: % of control where 0% means no effect; nearly all actives have a fitted effect of over 55% in size
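HEK293 cells carry an SMN2 […]–luciferase reporter in which exon 7 inclusion puts luciferase in frame. Cells were plated 10-12 h before compound addition, then incubated 30-36 h at 37C. ONE-Glo luminescence was read; sodium butyrate at 4.5 mM final served as control.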
Luc counter: Kinase-Glo luciferase inhibition (counter-screen); Q27757; Kinase-Glo luciferase, ATP luminescence, 8 min; Potency, µM (highest dose often 38.3 µM), inactives show at the highest dose activity change, negative = inhibition, usual class: inhibitors; 200,000 compounds, 0.28% hits; AID 1379; also: % is scaled to controls: 0 for no effect and ±100 for the full control effect; nearly all actives have a fitted effect of over 60% in size
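Compounds were added to a substrate mix at pH 7.2 (50 mM imidazole, 10 uM ATP, within the enzyme's linear range), followed by Kinase-Glo detection reagent; luminescence was measured after 8 minutes at ambient temperature.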
FLuc modulator: firefly luciferase modulation, counter-screen for miR-21 project; purified FLuc, Km substrates, luminescence inhibition; Potency, µM (top dose mostly 57.5 µM), inactives show at the highest dose activity change, negative = inhibition, most hits filed as inhibitors; 360,000 compounds, 6.9% hits;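 also: plate controls were vehicle for no effect and reference inhibitor for full effect; nearly all actives have a fitted effect of over 55% in size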
Target sequence (P08659 whole entry, looked up): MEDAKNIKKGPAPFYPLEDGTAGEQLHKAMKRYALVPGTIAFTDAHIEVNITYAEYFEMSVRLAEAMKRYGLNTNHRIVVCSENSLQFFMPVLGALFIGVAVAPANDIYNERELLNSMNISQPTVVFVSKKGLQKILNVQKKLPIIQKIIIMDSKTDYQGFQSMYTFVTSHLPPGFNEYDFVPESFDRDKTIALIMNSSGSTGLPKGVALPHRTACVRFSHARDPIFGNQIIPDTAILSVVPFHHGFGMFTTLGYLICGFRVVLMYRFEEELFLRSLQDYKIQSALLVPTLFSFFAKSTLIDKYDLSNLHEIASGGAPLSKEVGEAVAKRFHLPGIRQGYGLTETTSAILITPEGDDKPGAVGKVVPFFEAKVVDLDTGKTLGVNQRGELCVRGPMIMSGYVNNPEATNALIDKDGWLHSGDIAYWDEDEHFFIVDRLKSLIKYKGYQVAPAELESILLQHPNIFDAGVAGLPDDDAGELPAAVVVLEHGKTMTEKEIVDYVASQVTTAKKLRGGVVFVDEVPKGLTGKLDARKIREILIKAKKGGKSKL
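Biochemical qHTS of compounds, final roughly 60 µM downward over six points, against 10 nM purified firefly luciferase using Km concentrations of substrates (10 uM D-luciferin, 10 uM ATP) in Tris acetate pH 7.5 buffer; luminescence output.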
* marks the source's active call; other numbers are inactive results; ? = inconclusive; . = not tested or not shown; [ ] = another dose, or the depositor's remark. Sampled rows, rich in hits. Any-hit rate of the full collection: about 7.5%. Calls follow the shape of the dose curve; as a rule, active = well fitted curve in the direction sought with a large enough effect; inconclusive = small, poorly fitted or top-dose-only effect, or another doubt; inactive = no such curve, though single readings can be large; an effect the other way counts as inactive or inconclusive. Potency is read from the fitted curve at half-maximal effect.

SMILES | ELG1 genotoxic | NPC1 prom act | Rab9 promoter act | SMN2 splice up | Luc counter | FLuc modulator
Cc1ccc(C(=O)N2CCc3cc(CNS(=O)(=O)c4cccs4)ccc32)cc1 | . | . | . | . | . | 1.6%
O=C(CSc1ccccc1)Nc1ccc2c(c1)OCO2 | ? | ? | ? | . | . | 16.9µM*
O=C(N/N=C/c1cccc(Oc2ccccc2)c1)c1cc[n+]([O-])cc1 | 2.1% | 0.5% | -4.2% | 0.9% | 1.5% | ?
CCCOc1ccc(CNC(=O)CCCn2ncn3c(cc4sc(CC)cc43)c2=O)cc1 | . | . | . | 15.0% | . | 4.1%
CSc1ncc(Cl)c(C(=O)Nc2cc(C(F)(F)F)ccc2Cl)n1 | . | . | . | 6.0% | . | -0.5%
N/C(=N\OC(=O)COc1ccc2ccccc2c1Br)c1ccccn1 | ? | ? | ? | ? | 0.1% | 21.3µM*
Cc1ccc(/C=N/NC(=O)Nc2ccccc2)o1 | ? | 2.51µM* | 3.16µM* | 11.2µM* | 2.1% | 10.7µM*
COc1cc(Cl)c(C)cc1NC(=O)c1cnc2c(-c3cccc(C)c3)c(C)nn2c1C | . | . | . | . | . | -4.6%
O=C(c1ccc(OC2CCN(CCc3ccccc3)CC2)cc1)N1CCCCC1CCCO (stereo not drawn) | -4.3% | 3.3% | 3.7% | . | . | 1.2%
COC(=O)N/N=C/c1ccccc1OCc1ccccc1 | 8.9% | -2.2% | -4.8% | 10.4% | -2.2% | -1.8%
CC1(C)Cc2nc3sc4c(SCC(=O)NCc5ccco5)ncnc4c3cc2CO1 | 2.06µM* | -2.4% | ? | ? | -2.7% | 5.36µM*
CC(C)CCOc1ccc(C2CC(=O)N(C)C2=O)cc1 (stereo not drawn) | 6.6% | 5.1% | 11.9% | . | -3.3% | -17.3%
O=C(NCc1ccccc1F)c1ccc(S(=O)(=O)N2CCCCCC2)cc1 | -1.5% | -0.9% | -1.8% | . | . | -3.5%
CCc1nc2ccc(C(=O)NCc3cc(OC)ccc3OC)cc2nc1CC | . | . | . | . | . | 2.5%
O=C(NCCS(=O)(=O)N1CCN(c2cccc(Cl)c2)CC1)C(c1ccccc1)c1ccccc1 | . | . | . | . | . | -0.2%
O=C(Nc1cc2c3c(c1)CC(=O)N3CCC2)c1c(F)cccc1F | ? | -3.0% | 3.1% | . | . | -8.0%
Cc1ccc(C)c(-c2nnc(NC(=O)c3ccco3)o2)c1 | -7.5% | 0.3% | -2.2% | . | . | 15.1µM*
Fc1ccc2nc(Nc3nc4cc5c(cc4s3)OCCO5)sc2c1 | ? | 2.82µM* | 2.82µM* | ? | -0.9% | ?
CCCCn1nnc(NC(=O)c2cc3ccccc3o2)n1 | 6.51µM* | 3.16µM* | 1.58µM* | ? | -0.2% | ?
Cc1ccc(-c2nc(NCc3ccco3)c3ccccc3n2)cc1 | -0.9% | 0.2% | -5.8% | 15.2% | -2.6% | ?
Cc1ccc(CN2CC(C(=O)Nc3cc(C)ccn3)CC2=O)cc1 (stereo not drawn) | 16.4µM* | 0.0% | -0.2% | . | . | 12µM*
O=C(CSC1=NCCS1)Nc1nc2ccccc2s1 | 8.6% | 29.1% | ? | 10.2% | -0.8% | 19µM*
COc1ccc(CN(C(=O)c2cc3ccccc3oc2=O)C2CCCCC2)cc1OC | 2.4% | 20.0% | 17.3% | 25.2% | -4.6% | 26.9µM*
CC(=O)Nc1ccc(NC(=O)C(OC(=O)c2ccccc2)C(OC(=O)c2ccccc2)C(=O)O)cc1 (stereo not drawn) | 0.8% | 0.4% | -6.3% | . | -2.1% | ?
CCc1ccc2c(c1)c1nc(C)sc1n2CC | 5.3% | -5.8% | 3.3% | -12.4% | 2.4% | 19µM*
CCN(CC)CCN(C(=O)Cn1nnc(-c2ccc(C)o2)n1)C(C(=O)NC1CCCC1)c1ccc(F)cc1 (stereo not drawn) | 0.7% | 2.0% | 8.2% | . | . | 4.5%
CN(CCCNC(=O)c1cccc(N2CCCC2=O)c1)c1ccccc1 | -1.0% | 0.7% | 0.4% | 3.16µM* | 8.8% | -5.9%
c1cncc(Nc2nc(-c3ccncc3)cs2)c1 | -3.4% | 5.7% | 0.6% | -1.9% | -3.3% | ?
Cc1ccc(NC(=S)Nc2cc(C)on2)cc1 | ? | 1.41µM* | 2.82µM* | . | . | 26.9µM*
CC(C)(C)c1ccc(C(=O)NCCCNC(=O)c2ccco2)cc1 | 1.7% | -3.7% | 1.3% | . | . | 15.1µM*
